In PubChem BioAssay (Tox21) one finds Potency data, which are given here for seven compounds.

Several values for one entry are separate records, joined by “and”; a condition that tells them apart may be missing. Equal entries are not always repeated. Inconclusive results are not listed. A structure can be active in one record and inactive in another. Activity calls are given as the source filed them. Unless noted, the call rests on the fitted dose curve.

A short description of assay [1]: Nuclear factor erythroid 2-related factor 2/antioxidant responsive element (Nrf2/ARE) small molecule agonists: qHTS cell viability counter screen in human keratinocytes (AID 1919968; active means well fitted curve in the direction sought with a large enough effect in the repeat runs; an effect the other way counts as inactive or inconclusive; further: nearly all actives have a fitted effect of over 55% in size; further: potency means the concentration at half of the fitted maximal effect). The method in brief:
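Seed 1,500 KeratinoSens cells per well, then incubate 5 h at 37 C/5% CO2. Add compounds in DMSO and incubate 23 h. Add CellTiter-Fluor, wait 1 h and read fluorescence.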

Assay [2] in a line: Nuclear factor erythroid 2-related factor 2/antioxidant responsive element (Nrf2/ARE) small molecule agonists: luciferase reporter gene qHTS assay in human keratinocytes (AID 1919969). Further: nearly all actives have a fitted effect of over 35% in size. Further: potency means the concentration at half of the fitted maximal effect.
The nature of assay [3]: G protein-coupled receptor (GPCR) small molecule agonists, calcium flux assay: HEK293 wild type cell line counter screen (AID 1920065). The gist of the method: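 Counter-screen of the Tox21 10K library for non-specific calcium release: dye-loaded cells received compounds in DMSO and were monitored by kinetic fluorescence (480/540 nm, 3 min). Fifteen concentrations, run in triplicate.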

The nature of assay [4]: p53 small molecule agonists, cell-based qHTS assay with human liver microsomes (AID 1963577).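 Further: p53 response element beta-lactamase reporter cells with liver microsomes plus NADPH.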 The method in brief: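 16 h, 37 C exposure of p53RE-bla cells to compounds with human liver microsomes and NADPH (0.5 mg/mL final each); detection via LiveBLAzer mixture, 2 h dark at room temperature.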
In general terms: qHTS replaces the single test concentration by a dilution series.

Assay [5] can be described thus: p53 small molecule agonists, cell-based qHTS assay with rat liver microsomes (AID 1963578). The method in brief: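 With rat liver microsomes and NADPH present (0.5 mg/mL final each), p53RE-bla cells are treated with compound for 16 h at 37 C. LiveBLAzer detection mixture is then applied for 2 h at room temperature in the dark.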
Assay [6] in a line: p53 small molecule agonists, cell-based qHTS assay with rat liver microsomes: qHTS cell viability counter screen (AID 1963580). Further: nearly all actives have a fitted effect of over 45% in size. Further: potency means the concentration at half of the fitted maximal effect. The method in brief: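 p53RE-bla HCT-116 cells (4,000/well) rested 5 h at 37 C, then given Tox21 compounds in DMSO with rat liver microsomes (0.5 mg/mL final) plus NADPH (0.5 mg/mL final) for 16 h at 37 C. Viability read by CellTiter-Glo luminescence after 30 min at room temperature.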

A short description of assay [7]: p53 small molecule agonists, cell-based qHTS assay: qHTS cell viability counter screen (AID 1963581). Further: nearly all actives have a fitted effect of over 45% in size. Further: potency means the concentration at half of the fitted maximal effect. The gist of the method: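 Cells: HCT-116 with p53 response element-driven beta-lactamase. Treatment: 16 h, 37 C, compounds in DMSO. Read: CellTiter-Glo luminescence after 30 min RT.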
Assay [8] in a line: p53 small molecule agonists, cell-based qHTS assay (AID 1963582; active means well fitted activation curve with a large enough effect in the signal ratio in the repeat runs, not every such curve was filed as active; the % refers to the signal ratio). The gist of the method:
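Quantitative HTS in p53RE-bla cells: after a 5 h settling period, compounds delivered in DMSO were left on cells for 16 h at 37 C, and reporter induction was measured as fluorescence following 2 h substrate loading.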

The nature of assay [9]: cAMP Responsive Elements (CRE) small molecule antagonists, cell-based qHTS assay (AID 1963591; active means well fitted inhibition curve with a large enough effect in the signal ratio in the repeat runs, not every such curve was filed as active; the % refers to the signal ratio). The gist of the method:
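Antagonist mode: test compounds are co-incubated with the adenylyl cyclase activator NKH477 (0.25 uM final) on CRE-bla HEK293T cells for 3 h at 37 °C, followed by LiveBLAzer substrate loading.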

For assay [10], the target named is Beta-2 adrenergic receptor (Homo sapiens) (UniProt P07550). Briefly: Adrenergic beta2 receptor (ADRB2) small molecule antagonists, cell-based qHTS assay (AID 1963592). Further: nearly all actives have a fitted effect of over 50% in size. Further: potency means the concentration at half of the fitted maximal effect. The method in brief: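 Cells (CHO, stable ADRB2 overexpression) incubated 18-20hr at 37C; compounds added from DMSO; agonist mix (1nM isoproterenol, 100uM IBMX, 25uM Ro-20-1724) added; 0.5hr RT; d2-cAMP and anti-cAMP-cryptate added; 1hr RT; 665/615 nm read.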
Beta-2 adrenergic receptor (Homo sapiens), sequence (P07550 whole entry, looked up): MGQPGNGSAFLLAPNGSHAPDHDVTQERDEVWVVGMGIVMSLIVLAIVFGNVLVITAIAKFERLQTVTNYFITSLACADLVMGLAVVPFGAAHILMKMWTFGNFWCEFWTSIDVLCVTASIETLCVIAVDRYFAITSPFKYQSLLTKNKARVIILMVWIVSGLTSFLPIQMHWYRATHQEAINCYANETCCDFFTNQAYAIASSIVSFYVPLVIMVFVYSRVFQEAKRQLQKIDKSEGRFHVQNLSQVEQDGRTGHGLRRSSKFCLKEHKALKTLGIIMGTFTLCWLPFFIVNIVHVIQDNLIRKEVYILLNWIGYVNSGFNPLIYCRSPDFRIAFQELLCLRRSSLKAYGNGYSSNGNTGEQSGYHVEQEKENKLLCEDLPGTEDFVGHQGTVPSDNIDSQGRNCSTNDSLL

For assay [11] the target is unchanged. Briefly: Adrenergic beta2 receptor (ADRB2) small molecule agonists, cell-based qHTS assay (AID 1963593).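 Further: CHO cells stably overexpressing human ADRB2.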 The gist of the method:
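CHO cells stably over-expressing ADRB2 were plated overnight at 37C, then dosed with compounds plus a stimulation mix containing 100uM IBMX and 25uM Ro-20-1724 for 0.5hr at room temperature. cAMP was measured by HTRF competition, 1hr.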

For assay [12], the target named is D(2) dopamine receptor (Homo sapiens) (UniProt P14416). Briefly: Dopamine D2 receptor (DRD2) small molecule agonists, cell-based qHTS assay (AID 1963594). Further: nearly all actives have a fitted effect of over 35% in size. The gist of the method: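 HEK293 cells stably expressing DRD2 were cultured 24 h at 37 C, then given Ro20-1724 (0.1 mM final) and compounds for 10 min at room temperature. NKH477 (200nM) was then added for 30 min. cAMP was read by HTRF.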
D(2) dopamine receptor (Homo sapiens), sequence (P14416 whole entry, looked up): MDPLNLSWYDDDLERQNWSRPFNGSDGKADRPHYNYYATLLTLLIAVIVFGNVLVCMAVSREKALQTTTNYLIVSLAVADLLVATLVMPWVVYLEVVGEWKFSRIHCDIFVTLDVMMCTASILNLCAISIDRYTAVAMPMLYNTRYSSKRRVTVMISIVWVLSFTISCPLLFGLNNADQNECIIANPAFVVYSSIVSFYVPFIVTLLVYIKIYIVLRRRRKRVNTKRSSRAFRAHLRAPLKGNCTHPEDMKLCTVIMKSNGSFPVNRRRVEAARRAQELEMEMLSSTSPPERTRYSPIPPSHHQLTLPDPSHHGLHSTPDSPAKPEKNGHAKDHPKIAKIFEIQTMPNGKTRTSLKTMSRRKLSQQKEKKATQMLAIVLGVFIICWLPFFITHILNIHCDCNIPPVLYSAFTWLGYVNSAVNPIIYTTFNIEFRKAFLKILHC

Assay [13] has the same target. The assay can be described thus: Dopamine D2 receptor (DRD2) small molecule antagonists, cell-based qHTS assay (AID 1963595; active means well fitted inhibition curve with a large enough effect in the signal ratio in the repeat runs, with a control signal flat; the % refers to the signal ratio). The gist of the method: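 Readout: HTRF cAMP, cAMP-d2 competing with cellular cAMP for anti-cAMP cryptate, read after 1 h. Cells: DRD2-HEK293. Conditions: 0.1 mM Ro20-1724, 12 nM quinpirole, 200 nM NKH477, 30 min RT.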
A short description of assay [14]: p53 small molecule agonists, cell-based qHTS assay with human liver microsomes: qHTS cell viability counter screen (AID 1963579). Further: nearly all actives have a fitted effect of over 45% in size. The method in brief: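 In this multiplexed counter screen, the reporter plates were subsequently treated with CellTiter-Glo so that cell viability, reflected by luminescence, could be recorded for p53RE-bla cells dosed 16 h with compounds under microsomal activation (HLM and NADPH).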

For assay [15], the target named is 5-hydroxytryptamine receptor 2A (Homo sapiens) (UniProt P28223). Briefly: 5-hydroxytryptamine receptor 2A (HTR2A) small molecule antagonists, cell-based qHTS assay (AID 1963586). Further: nearly all actives have a fitted effect of over 45% in size. The gist of the method:
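Antagonist-mode intracellular calcium assay: DOI (4 nM) added after 5 min compound pre-incubation at room temperature to dye-loaded HTR2A-CHO cells. Fluorescence followed for 3 min, sampled every second.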

The target is the same in assay [16]. Briefly: 5-hydroxytryptamine receptor 2A (HTR2A) small molecule agonists, cell-based qHTS assay (AID 1963587). Further: nearly all actives have a fitted effect of over 30% in size. Further: potency means the concentration at half of the fitted maximal effect. The gist of the method:
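HTR2A-CHO cells, plated 18 h at 37 C/5% CO2, dye-loaded 1 h at 37 C; compounds in DMSO added by pin tool (agonist mode). Intracellular calcium flux read as kinetic fluorescence on FDSS over 2 min at 1 s intervals.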

The target of assay [17] is Muscarinic acetylcholine receptor M1 (Homo sapiens) (UniProt P11229). The assay can be described thus: Cholinergic receptor muscarinic 1 (CHRM1) small molecule antagonists, cell-based qHTS assay (AID 1963588). Further: nearly all actives have a fitted effect of over 40% in size. Further: potency means the concentration at half of the fitted maximal effect. The method in brief:
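CHRM1-CHO calcium-flux assay, antagonist mode. Cells were seeded 18 h, dye-loaded 1 h at 37 C and given compound for 5 min at RT, then acetylcholine was added at 50nM. FDSS fluorescence was read 3 min; 15 concentrations, three runs.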

Assay [18] can be described thus: cAMP Responsive Elements (CRE) small molecule agonists, cell-based qHTS assay (AID 1963590). The method in brief: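 Agonist mode qHTS in CRE-bla HEK 293T cells: compounds dosed from DMSO for 3 h at 37 C/5% CO2, followed by LiveBLAzer B/G FRET substrate for 2 h at room temperature.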
Assay [19] deals with KiSS-1 receptor (Homo sapiens) (UniProt Q969F8). Briefly: Human kisspeptin (KISS1R) small molecule agonists, calcium flux assay in KISS1R-HEK293 cells (AID 1920064; active means well fitted curve in the direction sought with a large enough effect in the repeat runs; an effect the other way counts as inactive or inconclusive). The gist of the method: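 Cells plated and incubated 18 h; dye added, 1 h at 37 C; compounds in DMSO pinned in; signal read at 480/540 nm every second for 3 min. Each compound tested at 15 concentrations in triplicate.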
KiSS-1 receptor (Homo sapiens), sequence (Q969F8 whole entry, looked up): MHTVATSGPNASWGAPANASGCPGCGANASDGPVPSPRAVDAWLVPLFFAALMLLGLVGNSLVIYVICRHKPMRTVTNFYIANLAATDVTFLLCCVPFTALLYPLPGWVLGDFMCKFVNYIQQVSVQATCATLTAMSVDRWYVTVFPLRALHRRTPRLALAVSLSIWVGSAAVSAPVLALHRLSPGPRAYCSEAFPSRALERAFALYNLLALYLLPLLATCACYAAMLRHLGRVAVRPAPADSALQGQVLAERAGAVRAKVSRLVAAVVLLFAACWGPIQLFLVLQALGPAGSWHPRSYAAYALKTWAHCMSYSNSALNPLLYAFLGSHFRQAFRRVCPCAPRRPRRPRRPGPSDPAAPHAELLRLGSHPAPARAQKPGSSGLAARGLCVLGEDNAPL
For orientation: Calcium flux is commonly read through the fluorescence of an indicator in the cells.

Assay [20] deals with Muscarinic acetylcholine receptor M1 (Homo sapiens) (UniProt P11229). The assay can be described thus: Cholinergic receptor muscarinic 1 (CHRM1) small molecule agonists, cell-based qHTS assay (AID 1963589). Further: nearly all actives have a fitted effect of over 35% in size. The method in brief:
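Agonist-mode qHTS in CHO cells stably carrying human muscarinic M1. Intracellular calcium is tracked by fluorescence every second after compound transfer; each compound runs at 15 concentrations in three independent runs.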

Muscarinic acetylcholine receptor M1 (Homo sapiens), sequence (P11229 whole entry, looked up): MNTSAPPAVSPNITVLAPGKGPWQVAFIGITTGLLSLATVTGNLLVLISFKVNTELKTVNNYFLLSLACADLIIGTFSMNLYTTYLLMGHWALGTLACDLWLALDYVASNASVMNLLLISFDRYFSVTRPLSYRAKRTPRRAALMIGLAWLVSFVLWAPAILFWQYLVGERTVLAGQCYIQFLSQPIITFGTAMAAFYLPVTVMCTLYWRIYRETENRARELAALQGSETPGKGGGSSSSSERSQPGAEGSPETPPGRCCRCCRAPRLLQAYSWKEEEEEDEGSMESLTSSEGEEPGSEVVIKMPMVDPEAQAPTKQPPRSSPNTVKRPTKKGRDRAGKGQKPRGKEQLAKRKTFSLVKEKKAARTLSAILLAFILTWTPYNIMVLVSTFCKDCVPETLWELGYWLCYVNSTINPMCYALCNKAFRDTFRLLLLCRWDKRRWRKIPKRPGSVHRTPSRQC
5-hydroxytryptamine receptor 2A (Homo sapiens), sequence (P28223 whole entry, looked up): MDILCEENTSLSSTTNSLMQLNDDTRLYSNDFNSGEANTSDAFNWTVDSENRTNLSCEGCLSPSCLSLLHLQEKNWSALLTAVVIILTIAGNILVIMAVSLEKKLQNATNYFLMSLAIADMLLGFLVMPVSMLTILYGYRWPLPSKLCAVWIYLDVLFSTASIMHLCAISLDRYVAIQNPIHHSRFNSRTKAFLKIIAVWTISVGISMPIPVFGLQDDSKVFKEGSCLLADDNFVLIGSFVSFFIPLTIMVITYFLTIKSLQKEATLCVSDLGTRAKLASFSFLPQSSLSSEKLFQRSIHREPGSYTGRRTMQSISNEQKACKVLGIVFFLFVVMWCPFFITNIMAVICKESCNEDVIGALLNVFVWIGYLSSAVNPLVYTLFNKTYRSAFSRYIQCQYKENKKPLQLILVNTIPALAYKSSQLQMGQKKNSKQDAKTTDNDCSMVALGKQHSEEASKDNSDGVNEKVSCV

Take `Oc1c(Cl)cc(Cl)cc1Sc1cc(Cl)cc(Cl)c1O`: the Potency was 13.7 µM (active) and 31.1 µM (active) and 27.3 µM (active) in assay [1]; 6.13 µM (active) and inactive in assay [2]; 20.5 µM (active) and 46.5 µM (active) and inactive in assay [6]; 36.4 µM (active) and inactive in assay [7]; 55.4 µM (active) and inactive in [10]. Further, the Potency entry in [3], in [4], in assay [5], in assay [8], in assay [9] and in assay [11] was “inactive” throughout. The Potency entry in [12] and in [13] was “inactive” each time.

As for `O=C(O)CCCCC(=O)O`, the Potency result in [1], in assay [2], in assay [3], in assay [4], in [5] and in assay [14] was “inactive” in each case. In addition, the Potency entry in assay [6], in assay [7], in assay [8], in assay [15], in [16] and in [17] was “inactive” in each case. Besides, the Potency entry in [18], in assay [9], in assay [10], in assay [11] and in [12] was “inactive” throughout.

For `O=c1ccc2ccccc2o1`, the Potency result in assay [1], in assay [19], in assay [3], in [4], in [5] and in assay [14] was “inactive” each time. Besides, the Potency result in [6], in assay [7], in assay [8], in [18], in assay [9] and in assay [10] was “inactive” in each case. Besides, the Potency result in [11], in assay [12] and in [13] was “inactive” in each case.

Take `C=C(C)C(N)=O`: the Potency entry in assay [1], in assay [19], in [3], in assay [4], in [5] and in assay [14] was “inactive” throughout. For the same compound, the Potency result in assay [6], in assay [7], in assay [8], in assay [15], in assay [16] and in [18] was “inactive” in each case. Besides, the Potency result in assay [9], in [11], in assay [12] and in [13] was “inactive” throughout. Further, in assay [17], the Potency was 847 nM (active) and inactive.

`C=C(C#N)C(=O)OCC`: the Potency result in [1], in assay [19], in [4], in assay [5], in assay [14] and in [6] was “inactive” in each case. In addition, the Potency result in [7], in [8], in [15], in assay [16], in assay [17] and in [20] was “inactive” throughout. For the same compound, the Potency result in assay [18], in [9], in assay [10], in assay [11], in assay [12] and in [13] was “inactive” throughout. In addition, the Potency result in assay [2] was “inactive and 68.6 µM (active)”.

Regarding `C#CC1(O)CC[C@H]2[C@@H]3CCC4=CCCC[C@@H]4[C@H]3CC[C@@]21C` (some centres not stated), the Potency in [1] is 27.3 µM (active) and inactive; in assay [7] it was 40.8 µM (active) and inactive; in assay [16], 54.9 µM (active) and inactive. Besides, the Potency entry in assay [2], in [19], in assay [4], in assay [5], in assay [14] and in assay [6] was “inactive” in each case. The Potency entry in assay [8], in assay [17], in assay [20], in [18], in assay [9] and in assay [10] was “inactive” in each case. The Potency entry in assay [11], in assay [12] and in assay [13] was “inactive” throughout.

Consider `CN(C)C(=O)Nc1ccc(Cl)c(Cl)c1`, for which the Potency entry in assay [1], in assay [19], in assay [3], in [4], in assay [5] and in assay [14] was “inactive” each time. Moreover, the Potency result in assay [6], in [7], in assay [8], in [15], in assay [17] and in [20] was “inactive” throughout. Moreover, the Potency entry in assay [18], in [9], in assay [10], in assay [11], in assay [12] and in assay [13] was “inactive” throughout.
